Experimental findings from the supplement of paper PMC6555819 are described below.

The experiment relates to VDR:RXRa (NR concentration 270 nM, RXRa partner concentration 90 nM). Kind of experiment: PBM binding z-score (relative to random genomic background probes); higher = stronger binding; sequences stand for … in GC…GCGATTGACAGCGTAGAATGAAGG
The method, then:
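Protein-binding microarray (Agilent 4x180K custom design, double-stranded 60-nt probes: 5' GC cap, 34-nt variable region, 24-nt constant primer region; full probe sequence given). Purified or IVT nuclear receptor:RXRα heterodimers (3:1 NR:RXRα, mostly 270:90 nM) or homodimers were incubated for 1 h in PBS with 2% milk and no ligand, then detected with Alexa488 antibodies. Fluorescence from o1-orientation probes (~5 replicates averaged) was converted to z-scores against 500 random hg19 background probes. Variable regions are seed direct-repeat (DR0–DR5) sites, all their single-nucleotide variants and half-site ablations.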
CCTACTTGGCCAAAAAGGTCATTGATGCCGATAA showed a PBM binding z-score of 4.82.

Turning to ACAGACAGGTAAGTGAAGGTAACTCAGCTGGACG, the PBM binding z-score is -0.31.

As for ATCTCTAGGTAAAGTTCAGTGAGAGATCGATAGA, the PBM binding z-score worked out at 1.64.

Consider TGACAAAGTTCAAAGGTAACGTAAGTATCCACAC, for which the PBM binding z-score worked out at 5.25.

Sequence CCGACTGGGGCATAAGGTTACCTTAAGCCAGCCC registered a PBM binding z-score of 0.0606.

In turn, CGTCCAAGGTCAGAGAGGTCAGGGAATGCCGAGT gave a PBM binding z-score of 7.31.

On to CCAGACAGGTGACAAGGTAACTCAGCCTCGATTA, for which the PBM binding z-score is 0.0377.

AGTCAAAGTTCACTAGGTAACGTAGGATTCAGCT showed a PBM binding z-score of 3.71.

Consider CTTCCAAGGTCAGAGAGGTCAGTGAATGCCGAGT, for which the PBM binding z-score is 7.43.

As to GCGACTGGGGCTAAGCAGGTTACCATAAGGTTGG, the PBM binding z-score is -0.0992.

On to AATACAGGGTCACTCGGCCAGAGTAGGTACGAAT, for which the PBM binding z-score was 4.3.

CCTACTGGGCAACGAAAGGTCATTGATTCAGTGA displayed a PBM binding z-score of 3.7.

With GTAGCAAGGTGAATAGGTCGTTGATGAGTAGGCG, the PBM binding z-score was 0.451.

Regarding CCTACTGGGCCAAGGGCATTGATCAGTCAAAGCA, the PBM binding z-score is -0.469.

With ATATATAGGTTAAGGGTCATTCAGGTTGGTTCGC, the PBM binding z-score came out at 6.11.

On to CCGGACAGGTGAAAGGTAACTCAGTCTGGTACGC, for which the PBM binding z-score was 0.694.

Sequence CGAACGAGGGCATGAGTCGATAGCAAATGCCGAT registered a PBM binding z-score of 0.359.

TCTATTAGTTGATTAGGACAACCGAAACAGCGGA gave a PBM binding z-score of 1.12.

As for CCAGACAGGTCAAAGGTAACTCAGTCTGGTACGC, the PBM binding z-score was 3.86.

In turn, CAAACTAGGTCAAAGGTCCAAGTCGAGCCAACCA showed a PBM binding z-score of 3.41.

For CAGCCTATGTCAGGGCCAGTATAGGAGGAACGTT, the PBM binding z-score is -0.493.

In the case of TCTAGTTGGTCAAAGGTCACATACTCGAAATGCG, the PBM binding z-score was 5.02.

Sequence GCTAGCAGGCCAATTGGGTCACTCAATGACGGGC registered a PBM binding z-score of 0.89.

Sequence CGAACGTGGGCATGAGTTGATAGCAAATGCCGAT displayed a PBM binding z-score of -0.7.

With CAAACTAGGTCACCAAAGGTCAAAGTCGAATGAC, the PBM binding z-score was found to be 6.93.

As to ATCTCTAGGTAAGAGTCAGTTCAGTGAAGAACGC, the PBM binding z-score amounted to 0.748.

On to ATAATGAGGTTATACGTAGATCAGGGAAGAAAGT, for which the PBM binding z-score came to 1.95.

As for AGTCAAAGTTCACTATGTAACGTAAGATTCAGCT, the PBM binding z-score stood at 3.89.

Take CGTGCTAGGTCATGGTCAGCTAATCTACAGTATG: the PBM binding z-score was 1.7.

Consider TAGCCTAGGTCAGATCAGGCCAGTATACGCTATA, for which the PBM binding z-score was 0.996.

In turn, CCTACAGGGCCATCAGGTCATTGATATCAACGTT yielded a PBM binding z-score of 2.48.

Sequence CCGACTGGGGCACAGGTTACCATACTCAGTACGA showed a PBM binding z-score of -0.165.

With ATCGAAAGGTCGAGGTGCGTATAGAGAAAGGGAA, the PBM binding z-score was determined as 2.16.

The sequence AGTCAAAGTTCAGGAGGAGGTAACGTAAAGCACG displayed a PBM binding z-score of 2.89.

ATCTCTAGGTAAAGATGGTTCAGTGAATGCAAAT returned a PBM binding z-score of 0.607.

As to TAGCCTAGGTCATTTAGGGGCCAGTATAGAAAGC, the PBM binding z-score is 3.03.

Sequence CGCACGAGGGCATGAGTTGATAGCAAATGCCGAT came in with a PBM binding z-score of 1.27.

In the case of ACTAGTAGTTGAGACGAGGGCAACCGATAGGTTG, the PBM binding z-score came out at 0.766.

As for CGTCCAAGGGCAGAGAGGTCAGTGAATGCCGAGT, the PBM binding z-score worked out at 5.05.

TCTATTTGGTCACGGAGGTCACACACGACGGGTA gave a PBM binding z-score of 5.87.
